40 compounds from PubChem BioAssay can be followed below.

Calls of active or inactive are those of the source.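 How the source made its calls, unless noted: active means primary screen hit whose fluorescence ratio, in both repeats, exceeds the weak agonist control mean by 3 SD; inactive means the rest.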

The subject of one assay is transient receptor potential cation channel C4 beta (TRPC4), mouse. Nature of the assay: TRPC4 cation channel opening, second retest – cell-based, second round, Fluo4, HEK293 TRPC4beta/mu-opioid, 1 µM, confirmation (AID 2461;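 active means primary screen active and over 50% activation in each of two duplicate runs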). The note with it: Fluo4 calcium fluorescence, at 1 µM; stronger effect = higher value.
Take `CCCc1ccc(OCc2ccc(C(=O)N3CCCC3)o2)cc1`: the outcome was inactive.
On the same count and under the same terms, next, `Cc1ccc(-c2csc3ncnc(NCCN4CCOCC4)c23)cc1`: “inactive”.
Still for that read-out and setting: the same measure for `Cn1c(=O)n(CCCO)c(=O)c2c1nc1n2CCCN1Cc1ccccc1`: “inactive”.
The same measure, in the same setting: next, `O=C(NC1CC1)c1ccc2c(c1)N(Cc1ccc(Cl)cc1)CCS2`: “inactive”; `O=C(COc1ccccc1-c1ccccc1)NCc1ccco1`: “inactive”; `CCOc1ccc2nc(NCCNC(=O)C3CC3)c(C)cc2c1`: “inactive”.

Another assay deals with TRPC4 (transient receptor potential cation channel C4 beta), mouse. Nature of the assay: potentiation of DAMGO EC20 TRPC4 response – cell-based, second round, Fluo-4, HEK293 TRPC4beta/mu-opioid, 1 µM, confirmation (AID 2554). The following applies: DAMGO EC20, Fluo-4 calcium flux, at 1 µM; stronger effect = higher value.
Consider `Cc1cc(N2CCCCC2)nc(NCc2ccccc2)n1`, for which the result was inactive.
Same read-out and setting: next, `COCCNC(=O)/C(C#N)=C/c1cc(C(C)C)c(OC)cc1C`: “inactive”.
`CCN1CCN(c2ccc(S(=O)(=O)N3CCCCC3)cc2NC(=O)COc2cc(C)ccc2Cl)CC1`: the result was inactive.
Consider `FC(F)(F)COc1nc(N2CCCCC2)nc(N2CCNCC2)n1`, for which the outcome was inactive.
For `CCSc1nnc([C@H](Cc2c[nH]c3ccccc23)NC(=O)OC(C)(C)C)o1`, the outcome was inactive.
Still for that read-out and setting: next, `COc1ccc(/C=C(\C#N)C(=O)N2CCOCC2)cc1Br`: “inactive”.
As for `N#Cc1ccc(OCC(O)CN2CCN(c3ncc(C(F)(F)F)cc3Cl)CC2)cc1` (stereo unspecified), the potentiation is 8% (active).
`CCCC1=C(C(=O)OCC)C(c2cc(Cl)cc(OC)c2OCC(=O)OCC)NC(=O)N1` (stereo unspecified): the outcome was inactive.
As for `CCCCCc1ccc(OCCCC[n+]2ccccc2)c(CCCCC)c1`, the result was inactive.
In the case of `CC(C)(C)c1ccccc1OCCCCCn1ccnc1`, the result was inactive.
Take `CCOC(=O)COc1cc(-n2c(=S)[nH]c3ccccc3c2=O)c(Cl)cc1Cl`: the potentiation was 8% (active).
On to `CCCCc1nc(N2CCOCC2)c(C#N)c2c1CCCC2`, for which the result was inactive.
On the same count and under the same terms, the same measure for `CCN1CCN(c2ccc(NC(=O)CCc3c(C)nc4c(-c5ccc(F)cc5)c(C)nn4c3C)cc2)CC1`: “inactive”; for `CCOc1cc(/C=C(\C#N)C(=O)Nc2cccc(C(=O)O)c2)cc(Br)c1OC(=O)c1ccc(OC)cc1`: “inactive”.
Consider `COc1ccc(Cl)c2sc(N(CCN(C)C)C(=O)c3ccc4c(c3)OCCO4)nc12`, for which the potentiation is 9% (active).
On to `CCCCN1C(=O)C(=O)N(CC(=O)Nc2cc(OCC)c(N3CCOCC3)cc2OCC)C1=O`, for which the outcome was inactive.
`CN(C)CCOc1ccc2ccccc2c1`: the potentiation is 8% (active).
Consider `CCCn1c(NCc2cc(OC)ccc2OC)nc2ccccc21`, for which the result was inactive.
As for `COC(=O)c1ccc(NC(=O)CCN2CCN(Cc3ccccc3)CC2)cc1`, the potentiation was 25% (active).
Take `Cn1c(=O)c2c(nc(SCCN3CCCCC3)n2Cc2ccccc2)n(C)c1=O`: the outcome was inactive.
On the same count and under the same terms, the same measure for `O=C(NCc1ccccc1Cl)/C(=C\c1cccnc1)NC(=O)c1ccccc1`: “inactive”; for `COC(=O)[C@@]12CCCN1[C@H](c1ccc(-c3ccc(OC)cc3)cc1)[C@@H]1C(=O)N(C)C(=O)[C@@H]12`: “inactive”.
Still for that read-out and setting: next, `COc1ccc(-c2cc(C(F)(F)F)nc(N3CCN(C)CC3)n2)cc1`: “inactive”; `CCOc1ccc(NS(=O)(=O)c2ccc(NC(=S)NC(=O)CC(C)C)cc2)cc1`: “inactive”.
Regarding `CCCN(CCC)CCCNC(=O)c1cc2c(=O)n(C)c3ccccc3c2n1C`, the potentiation was 23% (active).
Regarding `COc1ccc(CNCC(O)(c2ccccc2)c2ccccc2)cc1OC`, the result was inactive.
Still for that read-out and setting: next, `CCOc1cc2[nH]c(=S)n(C3CC3)c(=O)c2cc1OCC`: “inactive”; `CCOC(=O)c1c(C(F)(F)C(F)(F)C(F)(F)C(F)(F)F)n[nH]c1C`: “inactive”.
`Cn1c(=O)cc(OCCCC(=O)NCCCN2CCN(Cc3ccccc3)CC2)c2ccccc21`: the potentiation is 19% (active).
For `CC(=O)C1=C(O)C(=O)N(Cc2ccco2)C1c1ccc2c(c1)OCO2` (stereo unspecified), the outcome was inactive.
On the same count and under the same terms, the same measure for `CCc1cc2c(SCC(=O)N(C)C3CCS(=O)(=O)C3)ncnc2s1` (stereo unspecified): “inactive”; for `OC(CNCC1CCCO1)Cn1c2ccc(Br)cc2c2cc(Br)ccc21` (stereo unspecified): “inactive”.
Still for that read-out and setting: the same measure for `CCN1CCN(c2ccc(S(=O)(=O)N3CCCCC3)cc2NC(=O)c2cccc(F)c2)CC1`: “inactive”.
Same read-out and setting: next, `COC(=O)/C=C1\SC(=NC(=O)c2cccc(Cl)c2)NC1=O`: “inactive”; `CCCc1ccc(OCc2ccc(C(=O)N3CCCC3)o2)cc1`: “inactive”; `Cc1ccc(-c2csc3ncnc(NCCN4CCOCC4)c23)cc1`: “inactive”.
On to `Cn1c(=O)n(CCCO)c(=O)c2c1nc1n2CCCN1Cc1ccccc1`, for which the outcome was inactive.
Same read-out and setting: the same measure for `O=C(NC1CC1)c1ccc2c(c1)N(Cc1ccc(Cl)cc1)CCS2`: “inactive”.
As to `O=C(COc1ccccc1-c1ccccc1)NCc1ccco1`, the outcome was inactive.
With `CCOc1ccc2nc(NCCNC(=O)C3CC3)c(C)cc2c1`, the result was inactive.
